Compound activity deposited in PubChem BioAssay by National Center for Advancing Translational Sciences (NCATS).
Shown are actives, neighbours in structure and some others; about 7.5% of the full set was active somewhere.
Vaccinia mCherry: inhibitors of vaccinia virus infection (mCherry reporter signal); Vaccinia virus mCherry reporter infection, fluorescence; Potency, µM (series often up to 36.5 µM), inactives show at the top dose activity change, negative = inhibition, hits mostly inhibitors; hit rate 0.63% among 310,000; AID 720579; calls by dose curve; tested in A549 cells; also: potency is read from the fitted curve at half-maximal effect; nearly all actives have a fitted effect of over 35% in size
HCV inhibitor: inhibitors of hepatitis C virus infection; Huh7.5.1 HCVcc-Cre infection, luciferase reporter, 44 h; Potency, µM (top dose mostly 41.8 µM), inactives show top-dose activity change, negative = inhibition, usual class: inhibitors; hit rate 3.4% among 340,000; also: potency is read from the fitted curve at half-maximal effect
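After 44 h co-culture of compound, cells and HCVcc-Cre (~0.5 moi), substrate is added for 15 min at room temperature and luciferase measured over 15 sec. Cells were seeded at 1,000/well and pre-cultured 4 h.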
FMDV inh: foot and mouth disease virus antiviral activity. AID 1159524. FMDV antiviral cell-based qHTS. hit rate 1.2% among 410,000. Potency, µM (series often up to 57.9 µM), for inactives: top-dose activity change, negative = inhibition, usual class: inhibitors; calls by dose curve; tested in HEK293T cells; also: read-out not given here; potency is read from the fitted curve at half-maximal effect; nearly all actives have a fitted effect of over 45% in size
Vaccinia Venus: vaccinia inhibition (Venus reporter); Vaccinia virus Venus reporter expression, fluorescence; Potency, µM (doses to about 36.5 µM), for inactives: at the highest dose activity change, negative = inhibition, actives largely listed as inhibitors; hit rate 0.46% among 330,000; calls by dose curve; tested in A549 cells; also: potency is read from the fitted curve at half-maximal effect; nearly all actives have a fitted effect of over 30% in size
HCMV inh: human cytomegalovirus inhibition; HFF cells, HCMV-luciferase reporter, 72 h; stronger effect = lower value; activity change, negative = inhibition, % at 57.5 µM; hit rate 4.5% among 410,000; in the data active = activity change below about -60%; inconclusive = no clear call, values can overlap the other calls; inactive = above about -39%
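Human foreskin fibroblasts infected with luciferase-reporter HCMV at MOI 1 PFU/cell, compounds at two doses. Luciferase measured 72 h post infection; normalized to buffer-only basal and Salinomycin (10uM) controls.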
FBPA Giardia inh: inhibitors of Giardia lamblia fructose-1,6-bisphosphate aldolase. AID 2451. Potency, µM (highest dose often 59.6 µM), without a hit: top-dose activity, negative = inhibition, hits mostly inhibitors. purified Giardia FBPA. A8B2U2. hit rate 0.71% among 290,000; also: potency is read from the fitted curve at half-maximal effect; nearly all actives have a fitted effect of over 55% in size
Target sequence (A8B2U2 whole entry, looked up): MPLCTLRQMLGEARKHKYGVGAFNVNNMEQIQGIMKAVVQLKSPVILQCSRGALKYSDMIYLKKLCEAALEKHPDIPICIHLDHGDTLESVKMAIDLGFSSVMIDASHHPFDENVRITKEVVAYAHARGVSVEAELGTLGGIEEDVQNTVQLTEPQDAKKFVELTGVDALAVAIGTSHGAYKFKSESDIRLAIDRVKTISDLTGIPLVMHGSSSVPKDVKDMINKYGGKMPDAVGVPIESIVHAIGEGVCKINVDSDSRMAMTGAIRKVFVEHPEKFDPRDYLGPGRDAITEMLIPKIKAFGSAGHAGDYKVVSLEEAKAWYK
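40 nM FBPA preincubated 10 min at RT with compound (up to 57.5 uM final), then substrate plus GAPDH/TPI/NAD/arsenate coupling and diaphorase/resazurin added. Fluorescence read after 20 min at RT, 525/598 nm.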
* marks the source's active call; other numbers are inactive results; i = inactive; ? = inconclusive; . = not tested or not shown; + = active, no number; [ ] = dose if it differs, or a comment. Unless noted, calls follow the shape of the dose curve; as a rule, active = well fitted curve in the direction sought with a large enough effect; inconclusive = small, poorly fitted or top-dose-only effect, or another doubt; inactive = no such curve, though single readings can be large; an effect the other way counts as inactive or inconclusive. % is scaled to controls: 0 for no effect and ±100 for the full control effect.

SMILES	Vaccinia mCherry	HCV inhibitor	FMDV inh	Vaccinia Venus	HCMV inh	FBPA Giardia inh
CCOC(=O)c1c(C)c(C)n(Cc2cccc(OC)c2OC)c1C	i	?	?	-8%	-85*	-4%
CCCS(=O)(=O)NCCc1sc2nc(-c3ccc(Cl)cc3)nn2c1C	?	.	-16%	?	-66*	.
CCn1c2ccccc2c2nnc(SCC(=O)Nc3c(C)n(C)n(-c4ccccc4)c3=O)nc21	.	-27%	-21%	.	-21	-6%
COc1cccc(N2CCN(C(=O)c3cc4c(=O)n(Cc5cccs5)ccc4nc3C)CC2)c1	-17%	.	?	-18%	2	.
CSc1nc(Oc2cccc(C(F)(F)F)c2)cc(C(F)(F)F)n1	-17%	5%	-17%	-23%	1	-6%
O=C(NCCCN1CCOCC1)c1cccc(S(=O)(=O)Nc2cc(Cl)ccc2Cl)c1	-6%	20%	0%	-9%	20	20%
Cc1ccccc1NC(=O)CCc1c(C)nn(-c2ccc(N3CCCCC3)nn2)c1C	-17%	?	5%	-22%	-30	9%
COc1ccc(C(=O)Nc2ccc(N3CCCCC3)cc2)cc1Br	-7%	?	9%	-16%	?	10%
O=C(CCN1C(=O)/C(=C/c2ccccc2Cl)SC1=S)N1CCCC1	i	?	?	-4%	-21	7%
Cc1ccc(N2CCN(C(=O)c3cc(S(=O)(=O)N4CCCCC4)c[nH]3)CC2)c(C)c1	-28%	.	-16%	-19%	?	.
COc1ccc(C(=O)NC(c2ccccc2Cl)c2cc(Cl)c3cccnc3c2O)cc1 (stereo not given)	-15%[7.34 µM]	.	-13%	-12%[7.34 µM]	-98*	.
CC(C)Cn1c(N)c(C(=O)COC(=O)c2cc(C3CC3)nc3ccccc23)c(=O)n(C)c1=O	-24%	?	32µM*	?	15	-14%
COc1ccc(NC(=O)CNC(=O)c2ccc([N+](=O)[O-])cc2)cc1	i	21%	-7%	-25%	?	-1%
COCCn1cnc2c(c1=O)c1nc3ccccc3nc1n2/N=C/c1cccc(OC)c1	0%	4%	28µM*	-8%	-30	-1%
Cc1nn(Cc2ccccc2)c(C)c1NC(=O)CSc1nc2sc3c(c2c(=O)n1C)CCC3	18%	22µM*	?	-7%	.	.
CC(C)(C)c1ccc(Cn2c(=N)n(CC(O)c3ccco3)c3ccccc32)cc1 (stereo not given)	?	10µM*	20µM*	?	.	-5%
CCOC(=O)C1C(C(=O)OC)=C(c2ccc(F)cc2)c2ccc(OC)cc2N1S(=O)(=O)C(F)(F)F (stereo not given)	.	.	.	.	.	-11%
Cc1nc2ccccc2n1C(c1cccnc1)c1nc2ccccc2[nH]1 (stereo not given)	?	.	34%	10%	-79*	.
Cc1ccc(NC(=O)CN(C)C(=S)NC2CC2)cc1	1%	7%	-5%	-3%	-27	0%
O=C(/C=C/Nc1ccccc1F)c1cccs1	-13%	9%	13µM*	-10%	74	1%
Cc1ccc(NC(=O)Nc2ccc3c(c2)nc(C)n3C)cc1	i	?	6%	-24%	67	3%
Cc1cccc(NS(=O)(=O)c2c(C(=O)N3CCCC3)c(C)n(C)c2C)c1	-18%	24%	29%	-13%	+	9%
Cc1cc(NC(=O)Nc2cccc(Cl)c2)n(-c2ccccn2)n1	-16%	11µM*	-12%	-16%	0	5%
COC(=O)/C=C/c1ccc2c(c1)S(=O)(=O)N(C1CCCC1)[C@H]2CC(=O)OC	i	.	.	-12%	.	.
O=C1C=C(O)c2ccccc2C1=O	-9%	.	7%	2%	.	?
SMILES	Vaccinia mCherry	HCV inhibitor	FMDV inh	Vaccinia Venus	HCMV inh	FBPA Giardia inh
CC(=O)NCCCNC(=S)NCCCN(Cc1ccc(Cl)cc1)c1ccc(Br)cn1	?	.	-11%	11µM*	-24	.
COCC(=O)Nc1cc(C(=O)N2CCCOc3c(cccc3OC)C2)c2c(c1)nc(C1CCC1)n2C	-9%	.	-3%	-11%	.	.
Cc1cccc(C(=O)N2CCCC(CCC(=O)N3CCN(c4ccccn4)CC3)C2)c1C (stereo not given)	.	?	?	.	-86*	.
O=C(CCN1Cc2ccccc2OC(c2ccccc2F)C1)N1CCC(N2CCCC(O)C2)CC1 (stereo not given)	-9%	.	7%	-11%	.	.
CCOC(=O)c1c(NC(=O)CNCCO)sc(C)c1C	.	?	0%	-17%	7	2%
COc1ccc2c(c1)C(n1c(C)ccc1C)C(=O)N2C (stereo not given)	.	.	.	.	-6	.
O=C(O)c1ccc(CNc2ncnc3nc[nH]c23)cc1	i	.	.	-15%	.	.
CCOC(=O)Cn1c(C(F)(F)F)nc2nc(Cl)c(Cl)nc21	-24%	?	?	-23%	-98*	.
Cn1c(CCN2CCCCC2)nc2cc(NC(=O)COc3ccc([N+](=O)[O-])cc3)ccc21	.	-30%	24%	.	-75*	-1%
COc1cccc(NC(=O)c2ccc(NCCCN3CC(C)CC(C)C3)c([N+](=O)[O-])c2)c1 (stereo not given)	-10%	7.9µM*	-18%	-3%	-25	-8%
COc1cccc(CNC(=O)c2cc3oc4ccccc4c3n2C)c1OC	-19%[1.46 µM]	?	-1%	-14%	-35	-8%
Cc1cccc(N2CCN(S(=O)(=O)c3ccc4c(c3)CCCN4C(=O)C3CCC3)CC2)c1C	-19%	14µM*	?	-22%	?	6%
O=C1OC(CO)CN1Cc1ccccc1 (stereo not given)	-9%	34%	-8%	-5%	?	5%
CC1=C(C(=O)N(C(C)C)C(C)C)CC(CC(=O)NC(c2ccccc2)c2ccccc2)C(=O)N1CCC1=CCCCC1 (stereo not given)	i	.	?	-6%	-110*	.
COc1ccc(N(CC2CO2)S(=O)(=O)c2ccccc2)cc1 (stereo not given)	-10%	10%	-3%	-13%	-62*	6%
CCCCn1c(SCC(=O)c2ccc(O)c(O)c2)nc2ccsc2c1=O	22µM*	-12%	-8%	?	.	?
COc1ccc(NC(=O)Cn2c(SCc3cccc(Cl)c3)nc3ccncc32)c(OC)c1OC	i	.	-3%	-5%	-1	.
CCn1ccc2c(OCC(=O)Nc3ccccc3C)cccc2c1=O	3%	.	0%	-11%	7	.
O=C(/C(=C/c1ccc(Cl)cc1)c1nc2ccccc2[nH]1)c1cccs1	.	11µM*	?	.	.	3%
